Bioassay records from PubChem.
FBPA coupling cs: qHTS Assay for Inhibitors of Fructose-1,6-bisphosphate Aldolase from Giardia Lamblia: Coupling assay counterscreen. activity change, negative = inhibition, % at 58.2 µM, hits read low. coupling enzyme system counterscreen, AmpLite Red fluorescence. hit rate 0.67% among 290,000; in the data active means activity change below about -30%
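Counterscreen of the coupled detection system alone, without aldolase: glyceraldehyde-3-phosphate coupling enzymes plus AmpLite Red readout. Compounds at 57.5 uM final, 10 min RT preincubation, 20 min RT reaction, fluorescence 525/598 nm.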
Sfp PPTase inh: qHTS Assay for Inhibitors of Bacillus subtilis Sfp phosphopantetheinyl transferase (PPTase) | 4'-phosphopantetheinyl transferase ffp (Bacillus subtilis), Q9F4F7 | Biochemical Sfp PPTase activity, qHTS | Potency, µM, without a hit: largest response in the series, negative = inhibition, actives largely listed as inhibitors | hit rate 3.5% among 310,000 | AID 1490, 2009;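 further: the enzyme is Sfp with the accession as filed and its product quenches rhodamine fluorescence; potency means the concentration at half of the fitted maximal effect; 0% = enzyme reaction without inhibitor and -100% = no enzyme wells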
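After 15 min at room temperature with compound, 15 nM Sfp received 5 uM rhodamine-CoA plus 12.5 uM BHQ-2-ybbR (50 mM Hepes pH 7.6, 10 mM MgCl2). Rate came from the fluorescence difference over 30 min, ex 525/em 598 nm.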
Tau fluor counter: Counterscreen qHTS for Inhibitors of Tau Fibril Formation, Fluorescence Polarization. hit rate 0.93% among 280,000. Potency, µM (series often up to 57.7 µM), for inactives: at the top dose activity change, negative = decrease. tau K18 P301L Alexa594 fluorescence, heparin fibrillization; further: potency means the concentration at half of the fitted maximal effect; nearly all actives have a fitted effect of over 55% in size
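Human tau K18 P301L (15 uM unlabeled, 0.24 uM Alexa 594-labeled) in 100 mM sodium acetate pH 7 with 20 uM heparin, 6 hr at 37 C. ThT 30 uM added, 1 hr ambient; Alexa 594 FP and total fluorescence read at 555/632 nm.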
Tau fibril ThT: qHTS for Inhibitors of Tau Fibril Formation, Thioflavin T Binding; recombinant tau K18 P301L, heparin-induced fibrillization, ThT fluorescence; Microtubule-associated protein tau (Homo sapiens), P10636; hit rate 2.1% among 270,000; Potency, µM (highest dose often 57.4 µM), inactives show at the highest dose activity, negative = inhibition, hits mostly inhibitors; AID 1460, 2008; further: potency means the concentration at half of the fitted maximal effect; nearly all actives have a fitted effect of over 55% in size
Target sequence (P10636 561-689 P618L limits assumed): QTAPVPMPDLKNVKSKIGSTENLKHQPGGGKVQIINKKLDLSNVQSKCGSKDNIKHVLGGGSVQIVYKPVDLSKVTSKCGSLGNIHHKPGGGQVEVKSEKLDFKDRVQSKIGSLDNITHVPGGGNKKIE
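Fibril formation assay: tau K18 P301L at 15 uM with trace Alexa 594 label, heparin inducer 20 uM, pH 7 sodium acetate buffer, 37 C for 6 hr; endpoint ThT signal.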
Tau fibril FP: qHTS for Inhibitors of Tau Fibril Formation, Fluorescence Polarization | K18 P301L tau heparin fibrillization, Alexa594 FP, 6 h | Potency, µM (series often up to 57.7 µM), without a hit: top-dose activity, negative = inhibition, hits mostly inhibitors | hit rate 0.39% among 280,000 | AID 1468, 2008; further: potency means the concentration at half of the fitted maximal effect; nearly all actives have a fitted effect of over 55% in size
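Read-out: fluorescence polarization of Alexa 594-labeled tau (0.24 uM), 555 nm excitation, 632 nm emission. Mixtures held 15 uM unlabeled K18 P301L, compound and 20 uM heparin, pH 7 acetate buffer, incubated 6 hr at 37 C.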
An asterisk follows results filed as active; ? = inconclusive; nt = not tested or not shown; [ ] = dose if it differs, or a comment. Only some compounds are listed: those with a hit (about 5.2% of all), similar ones and a draw of the others. Unless noted, the call rests on the fitted dose curve; in most records, active means well fitted curve in the direction sought with a large enough effect; inconclusive means small, poorly fitted or top-dose-only effect, or another doubt; inactive means no such curve, though single readings can be large; an effect the other way counts as inactive or inconclusive. Unless noted, on the % scale 0 is the no-effect control and ±100 the full control effect.

SMILES	FBPA coupling cs	Sfp PPTase inh	Tau fluor counter	Tau fibril ThT	Tau fibril FP
NS(=O)(=O)c1ccc2c(c1)C1C=CCC1C(C1CC=CCC1)N2 (stereo not drawn)	-17.4	20µM*	28.2µM*[quencher]	35.5µM*	?
C/C(=N/Nc1nc(-c2ccccc2F)nc2ccccc12)c1ccccc1O	-0.3	-29.3%	?	10µM*	6.4%
CNc1ccc(/C=C2\CSc3ccccc3C2=O)cc1[N+](=O)[O-]	-2.6	-11.7%	14.2%	2.51µM*	-1.2%
O=C(N=Nc1c(O)[nH]c2ccccc12)c1cc(-c2cccs2)[nH]n1	-16.9	-28.1%	?	nt	-6.4%
CC(=O)c1cc2c(cc1NC(=O)CCn1cccc1)OCO2	5.1	50.1µM*	-11.6%	-11.5%	-12.0%
CCOC(=O)C1=C(c2ccccc2)NC(N)=NC1c1ccc(OCc2ccc(C(=O)OC)cc2)cc1 (stereo not drawn)	-0.4	79.4µM*	-24.6%	?	-5.3%
CCOc1c(OC(C)=O)ccc(/C=C2\N=C(SCC)SC2=O)c1[N+](=O)[O-]	0.4	-67.9%	17.8µM*[quencher]	14.1µM*	?
COc1ccc(-c2c(C)c3ccc(O)c(CN4CCN(CCO)CC4)c3oc2=O)cc1OC	nt	nt	6.0%	3.5%	-1.3%
CC(C)c1cc(C(=O)N/N=C/c2c[nH]c3ccccc23)n[nH]1	0.2	-2.8%	-16.3%	nt	7.5%
COc1ccc(C(=O)Oc2ccc3oc(=O)sc3c2)cc1	-0.4	50.1µM*	-23.9%	-20.7%	-11.8%
COc1ccc(-c2cc(-c3ccco3)[nH]c(=O)c2C#N)cc1OC	-17.1	22.4µM*	?	?	-14.1%
Cc1cc(Sc2ncnc(N)c2[N+](=O)[O-])ncn1	5.3	50.1µM*	?	?	-2.2%
OC[C@H]1O[C@@H](n2cnc3c(NCc4ccccc4)ncnc32)[C@H](O)[C@@H]1O	0.5	10.0%	1.9%	2.1%	-3.7%
CCCCC[n+]1ccn(C2=C([O-])c3ccccc3C(=O)/C2=N\S(=O)(=O)c2ccc(Br)cc2)c1	-24.0	8.4%	?	11.2µM*	?
Cc1ccccc1C(=O)N1CCN(CCc2ccccn2)CC1	nt	nt	-1.5%	-3.0%	-2.6%
Cc1ccccc1-c1ccc2ncnc(N(C)Cc3ccco3)c2c1	0.8	?	nt	nt	nt
CCNC(=S)Nc1cc(OCC)c(N2CCOCC2)cc1OCC	-6.7	-3.4%	-6.8%	-5.7%	-3.0%
COc1ccc(-c2oc3ncn4nc(-c5ccccc5Br)nc4c3c2-c2ccc(OC)cc2)cc1	nt	nt	-5.6%	-9.5%	-6.0%
O=C(COC(=O)c1c[nH]c(=O)[nH]c1=O)Nc1ccccc1F	2.3	70.8µM*	4.1%	3.2%	3.5%
Cc1ccc(N(CC(=O)N/N=C/c2ccco2)S(=O)(=O)c2ccccc2)cc1	1.6	31.6µM*	-11.6%	-5.6%	-2.5%
CN(C)c1ncc2nc(-c3ccc(Cl)cc3)c(=O)n(C[C@H]3CCCO3)c2n1	4.7	10.2%	nt	nt	nt
C#CCOCCOCCOCCNc1nc(N2CCN(C(=O)[C@H](Cc3cc4ccccc4[nH]3)n3cc([C@@H](N)CC(C)C)nn3)CC2)nc(N2CCN(C(=O)[C@H](Cc3cc4ccccc4[nH]3)n3cc([C@@H](N)CC(C)C)nn3)CC2)n1	-5.6	15.8µM*	-14.1%	?	?
Cc1cc2c(C)nc(N/N=C/c3ccc(F)cc3)nc2o1	1.8	-15.7%	-14.9%	?	6.1%
CCN1CCN(C(c2cccc(F)c2)c2c(O)cc(C)n(CCOC)c2=O)CC1 (stereo not drawn)	nt	nt	-3.9%	?	?
CCN(c1ccccc1)S(=O)(=O)c1ccc(Cl)c(NC(=O)CSc2ncn[nH]2)c1	4.8	22.9%	-21.8%	-1.7%	-0.2%
SMILES	FBPA coupling cs	Sfp PPTase inh	Tau fluor counter	Tau fibril ThT	Tau fibril FP
CC1CN(C(=O)N2CCC(C(=O)NCc3ccccc3F)CC2)c2cc(Cl)ccc2O1 (stereo not drawn)	nt	nt	1.1%	-0.8%	2.9%
CC1(C)CC(=O)c2cc(C(=O)Nc3ccccc3Cl)c(=O)n(-c3ccc(Cl)cc3)c2C1	nt	nt	-2.7%	-1.2%	-3.0%
COc1ccc(C(=O)N/N=C/c2c[nH]c3ccccc23)cc1	3.1	17.0%	nt	nt	nt
O=C(c1ccc([N+](=O)[O-])cc1)N1CCN(Cc2ccccc2[N+](=O)[O-])CC1	-0.8	50.1µM*	-6.9%	-10.7%	-0.6%
CCOC(=O)NC1(NCc2ccccc2)Oc2ccccc2O1	-9.5	50.1µM*	-22.3%	?	-6.8%
COc1cccc2cc(-c3nc(Nc4cccc(C)c4C)sc3C)c(=O)oc12	nt	nt	?	?	5.4%
